Measurements from PubChem BioAssay (Tox21).
Inconclusive results are not listed. Calls of active or inactive are those of the source. Unless noted, calls follow the shape of the dose curve; as a rule, active = well fitted curve in the direction sought with a large enough effect in the repeat runs; inconclusive = weak or mixed curves; inactive = no such curve, though single readings can be large; an effect the other way counts as inactive or inconclusive. Where a SMILES comes first, the peptide text is derived from it. [ ]: non-standard residue; d: D form. pGlu = O=C1CC[C@@H](C(=O)O)N1

Assays:
[1] = qHTS assay to identify small molecule agonists of the estrogen receptor alpha (ER-alpha) signaling pathway in the presence of an antagonist - cell viability counter screen (AID 1259386);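 also: cells exposed to compounds for 22 h at 37 °C before the viability read; nearly all actives have a fitted effect of over 30% in size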; also: potency is read from the fitted curve at half-maximal effect
Procedure, shortened: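 Cytotoxicity was measured in parallel with the ERE-luciferase agonist screen, in the same wells. The cells were VM7Luc4E2, which endogenously express ER-alpha, and treatment was with compounds plus 10.0nM ICI-182,780 for 22hr.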

[2] = target: Progesterone receptor (Homo sapiens) (UniProt P06401); test: qHTS assay to identify small molecule agonists of the progesterone receptor (PR) signaling pathway (AID 1346784; calls by dose curve; also: nearly all actives have a fitted effect of over 30% in size)
Procedure, shortened: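 Seed PR-UAS-bla HEK 293T cells (2% charcoal-stripped FBS), incubate 6 hr at 37C; add compounds in DMSO, 16 hr at 37C; add LiveBLAzer B/G substrate, 2 hr RT; read fluorescence intensity.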

[3] = target: Progesterone receptor (Homo sapiens) (UniProt P06401); test: qHTS assay to identify small molecule antagonists of the progesterone receptor (PR) signaling pathway (AID 1346795; active = well fitted inhibition curve with a large enough effect in the signal ratio in the repeat runs, not every such curve was filed as active; the % refers to the signal ratio; also: potency is read from the fitted curve at half-maximal effect)
Procedure, shortened: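 Screening used a GripTite HEK293T line with PR-responsive UAS-beta-lactamase. Cells were challenged with compound in the presence of 1 nM R5020 final for 16 hr at 37C; B/G FRET substrate, 2 hr room temperature, fluorescence.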

[4] = qHTS assay to identify small molecule antagonists of the progesterone receptor (PR) signaling pathway - cell viability counter screen (AID 1346798); also: series mostly up to about 92 µM; nearly all actives have a fitted effect of over 50% in size
Procedure, shortened: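 Measures cytotoxicity in parallel with the PR antagonist reporter read: HEK293T PR-UAS-bla cells get compound and R5020 for 16 hr, and remaining viable cells are quantified by CellTiter-Glo luminescence.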

[5] = qHTS assay to identify small molecule agonists of the progesterone receptor (PR) signaling pathway - cell viability counter screen (AID 1346799; calls by dose curve; also: nearly all actives have a fitted effect of over 45% in size)
Procedure, shortened: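 Using the same plates as the PR reporter screen, HEK293T PR-UAS-bla cells received compounds for 16 hr at 37C and were then lysed with CellTiter-Glo; luminescence was read 30 min later at room temperature.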

[6] = qHTS assay to identify small molecule antagonists of the TGF-beta/Smad signaling pathway - cell viability counter screen (AID 1346824); also: nearly all actives have a fitted effect of over 50% in size
Procedure, shortened: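 SBE-bla HEK 293T cells were plated overnight at 37 C, then given compounds in DMSO plus TGF-beta1 (added as 0.25 ng/mL solution) for 5 hr. After the bla read, CellTiter-Glo was added to the same wells and luminescence read after 30 min at room temperature.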

[7] = qHTS assay to identify small molecule agonists of the TGF-beta/Smad signaling pathway - cell viability counter screen (AID 1346829); also: top concentration of the series differs between compounds; nearly all actives have a fitted effect of over 45% in size
Procedure, shortened: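 Here the cytotoxicity of library compounds is measured in SBE-bla HEK 293T cells treated for 5 hr, using CellTiter-Glo added to wells already read for the beta-lactamase reporter.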

[8] = qHTS assay to identify small molecule agonists of the TGF-beta/Smad signaling pathway (AID 1346859; active = well fitted activation curve with a large enough effect in the signal ratio in the repeat runs, not every such curve was filed as active; the % refers to the signal ratio; also: series mostly up to about 77 µM)
Procedure, shortened: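 Beta-lactamase reporter activity downstream of Smad binding elements was measured in stably transfected HEK 293T cells; compounds were incubated for 5 hr, substrate for 2 hr at room temperature.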

[9] = target: Thyrotropin-releasing hormone receptor (Homo sapiens) (UniProt P34981); test: qHTS assay to identify small molecule antagonists of the thyrotropin-releasing hormone receptor (TRHR) signaling pathway (AID 1346877; active = well fitted inhibition curve with a large enough effect in the repeat runs, not every such curve was filed as active; also: series mostly up to about 51 µM)
Procedure, shortened: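 Antagonism is measured as suppression of the calcium response to 1 nM TRH in TRHR-HEK293 cells that have been dye-loaded for 2 h at 37 °C after overnight plating. Each compound is tested at 15 concentrations in triplicate.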

[10] = target: Thyrotropin-releasing hormone receptor (Homo sapiens) (UniProt P34981); test: qHTS assay to identify small molecule agonists of the thyrotropin-releasing hormone receptor (TRHR) signaling pathway (AID 1346891; calls by dose curve;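 also: HEK293 cells expressing TRHR with calcium dye readout; series mostly up to about 58 µM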)
Procedure, shortened: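 Overnight-plated (18 h, 37 °C, 5% CO2) TRHR-Hek293 cells; 2 h calcium dye at 37 °C; compound in DMSO; 3-min kinetic fluorescence read.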

Measured: Potency

Sequence of Progesterone receptor (Homo sapiens) (P06401 whole entry, looked up): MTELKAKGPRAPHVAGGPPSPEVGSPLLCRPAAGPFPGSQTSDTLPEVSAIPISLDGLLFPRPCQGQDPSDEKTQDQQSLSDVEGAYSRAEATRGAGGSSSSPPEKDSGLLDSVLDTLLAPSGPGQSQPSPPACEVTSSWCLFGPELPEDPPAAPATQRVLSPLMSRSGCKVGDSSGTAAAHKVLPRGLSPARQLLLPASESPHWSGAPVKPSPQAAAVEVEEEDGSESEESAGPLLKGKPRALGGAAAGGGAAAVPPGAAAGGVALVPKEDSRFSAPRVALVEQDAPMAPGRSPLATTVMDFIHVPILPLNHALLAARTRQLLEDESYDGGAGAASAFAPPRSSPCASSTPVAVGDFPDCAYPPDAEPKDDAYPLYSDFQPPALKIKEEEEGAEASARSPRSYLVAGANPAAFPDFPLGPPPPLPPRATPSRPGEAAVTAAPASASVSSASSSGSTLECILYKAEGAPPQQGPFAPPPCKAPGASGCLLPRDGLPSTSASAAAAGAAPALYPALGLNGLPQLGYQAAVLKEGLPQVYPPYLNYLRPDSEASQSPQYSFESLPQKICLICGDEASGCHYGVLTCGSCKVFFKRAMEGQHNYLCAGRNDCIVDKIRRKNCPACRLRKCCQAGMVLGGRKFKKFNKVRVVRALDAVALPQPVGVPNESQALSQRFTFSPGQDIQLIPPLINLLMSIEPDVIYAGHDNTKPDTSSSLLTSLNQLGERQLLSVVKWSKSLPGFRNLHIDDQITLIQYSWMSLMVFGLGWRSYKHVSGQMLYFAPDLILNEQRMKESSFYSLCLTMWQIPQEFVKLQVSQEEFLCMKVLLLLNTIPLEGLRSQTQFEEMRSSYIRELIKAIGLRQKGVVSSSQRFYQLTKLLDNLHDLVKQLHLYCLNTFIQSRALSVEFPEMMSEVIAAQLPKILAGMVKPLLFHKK
Sequence of Thyrotropin-releasing hormone receptor (Homo sapiens) (P34981 whole entry, looked up): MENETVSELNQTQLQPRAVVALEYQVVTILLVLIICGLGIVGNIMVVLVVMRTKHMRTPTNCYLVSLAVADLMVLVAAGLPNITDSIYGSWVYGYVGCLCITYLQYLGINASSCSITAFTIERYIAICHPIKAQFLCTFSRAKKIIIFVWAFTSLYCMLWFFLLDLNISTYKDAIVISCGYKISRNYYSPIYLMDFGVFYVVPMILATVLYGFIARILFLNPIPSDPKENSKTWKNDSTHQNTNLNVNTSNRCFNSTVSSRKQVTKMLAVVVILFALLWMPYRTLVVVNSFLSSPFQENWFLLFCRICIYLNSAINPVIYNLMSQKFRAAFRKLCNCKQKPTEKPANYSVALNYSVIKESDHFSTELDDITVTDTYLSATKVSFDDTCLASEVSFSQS

C=CCCC(=O)O
not listed: [9] | [10]
inactive: all other assays above

CC1(C)OC[C@@H](COC(=O)CCc2ccc(OC[C@@H](O)CNCCNC(=O)N3CCOCC3)cc2)O1
inactive: all assays above

CN1C(C)(C)CC(O)CC1(C)C
not listed: [9] | [10]
inactive: all other assays above

CN1CC(=O)N/C1=N/C(=O)Nc1cccc(Cl)c1
inactive: all assays above

CCC(C)(CN(C)C)OC(=O)c1ccccc1 (centres undefined)
not listed: [9] | [10]
inactive: all other assays above

CC[N+](C)(CC)CCOC(=O)C1c2ccccc2Oc2ccccc21
inactive: all assays above

CC1=NN(c2cc(S(=O)(=O)O)ccc2Cl)C(=O)C1N=Nc1ccccc1 (centres undefined)
active: [1] 27.3 µM
inactive: all other assays above

CCC(=O)OCc1ccccc1
inactive: all assays above

NCCCC[C@H](N[C@@H](CCc1ccccc1)C(=O)O)C(=O)N1CCC[C@H]1C(=O)O
not listed: [9] | [10]
inactive: all other assays above

CC(C)(C)C(=O)Oc1ccc(S(=O)(=O)Nc2ccccc2C(=O)NCC(=O)O)cc1
inactive: all assays above

CCCCCCCC1CCCC1=O (centres undefined)
not listed: [9] | [10]
inactive: all other assays above

CC(C)C1CCC(O)CC1 (centres undefined)
inactive: all assays above

Nc1ccn([C@@H]2O[C@H](CO)[C@@H](O)C2O)c(=O)n1 (some centres undefined)
inactive: all assays above

c1ccc(Cc2ccccc2)cc1
inactive: all assays above

O=C(c1ccccc1O)c1ccccc1O
active: [3] 27 µM
not listed: [9] | [10]
inactive: all other assays above

CC(=O)Nc1ccc(OCC(O)CNC(C)C)cc1 (centres undefined)
inactive: all assays above

CCCC(C)C(=O)OCC (centres undefined)
inactive: all assays above

COc1ccnc(CS(=O)c2nc3cc(OC(F)F)ccc3[nH]2)c1OC (centres undefined)
not listed: [9] | [10]
inactive: all other assays above

CN(C)C(=O)Oc1ccc[n+](C)c1
not listed: [9] | [10]
inactive: all other assays above

CC12CCC(C(=O)C1=O)C2(C)C (centres undefined)
inactive: all assays above

CCC(C)(CCCC(C)C)OC(C)=O (centres undefined)
not listed: [9] | [10]
inactive: all other assays above

C=C(C)C(=O)OCC1CCCO1 (centres undefined)
inactive: all assays above

CCCC[N+](C)(CCCC)CCCC
not listed: [9] | [10]
inactive: all other assays above

O=S(=O)(O)c1cccc(S(=O)(=O)O)c1
not listed: [9] | [10]
inactive: all other assays above

NC(=O)N1c2ccccc2CC(=O)c2ccccc21
not listed: [9] | [10]
inactive: all other assays above

CC(=O)N[C@H]1[C@H]([C@H](O)[C@H](O)CO)OC(C(=O)O)=C[C@@H]1N=C(N)N
inactive: all assays above

CC1=C(C/C=C(\C)CCC[C@H](C)CCC[C@H](C)CCCC(C)C)C(=O)c2ccccc2C1=O
not listed: [9] | [10]
inactive: all other assays above

CCOc1ccccc1OCC
not listed: [9] | [10]
inactive: all other assays above

CCNC(=O)[C@@H]1CCCN1C(=O)[C@H](CCCN=C(N)N)NC(=O)[C@H](CC(C)C)NC(=O)CNC(=O)[C@H](Cc1ccc(O)cc1)NC(=O)[C@H](CO)NC(=O)[C@H](Cc1c[nH]c2ccccc12)NC(=O)[C@H](Cc1cnc[nH]1)NC(=O)[C@@H]1CCC(=O)N1 ([pGlu]HWSYGLRP-NHEt)
not listed: [9] | [10]
inactive: all other assays above

CCOCC(C)O (centres undefined)
inactive: all assays above

CCN(CC#N)c1cccc(C)c1
not listed: [9] | [10]
inactive: all other assays above

NS(=O)(=O)Cc1noc2ccccc12
not listed: [9] | [10]
inactive: all other assays above

C=COCC1CCC(COC=C)CC1 (centres undefined)
not listed: [9] | [10]
inactive: all other assays above

C=CCCCCCCCCC(=O)OCC
not listed: [9] | [10]
inactive: all other assays above

O=C(O)c1cn(C2CC2)c2cc(N3CCNCC3)c(F)cc2c1=O
not listed: [9] | [10]
inactive: all other assays above

CC[N+](CC)(CC)CCOc1cccc(OCC[N+](CC)(CC)CC)c1OCC[N+](CC)(CC)CC
not listed: [9] | [10]
inactive: all other assays above

O=C(O)CCSCCC(=O)O
not listed: [9] | [10]
inactive: all other assays above

CCCCc1nc(Cl)c(CO)n1Cc1ccc(-c2ccccc2-c2nn[nH]n2)cc1
not listed: [9] | [10]
inactive: all other assays above

CC1(C)[C@@H]2CC[C@@]1(C)[C@H](O)C2
inactive: all assays above

Nc1c2c(nc3c1CCC3)CCCC2
inactive: all assays above

O=C(O)CNC(=O)c1ccccc1
inactive: all assays above

C=CC(C)(CCC=C(C)C)OC(=O)CC (centres undefined)
inactive: all assays above

CCN1CCOCC1
inactive: all assays above

CN1[C@@H]2CC[C@H]1CC(OC(=O)C(O)c1ccccc1)C2 (some centres undefined)
inactive: all assays above

C=CN1CCCCCC1=O
inactive: all assays above

CN(C)C(=O)Oc1cccc([N+](C)(C)C)c1
inactive: all assays above

C[N+]1(C)[C@@H]2CC(OC(=O)[C@H](CO)c3ccccc3)C[C@H]1[C@@H]1O[C@@H]12 (some centres undefined)
inactive: all assays above

[K+]
inactive: all assays above

NC(=O)Cc1cccc2ccccc12
inactive: all assays above

CCOC(=O)C(=O)CCCCCCl
inactive: all assays above

CC(CO)(CO)[N+](=O)[O-]
inactive: all assays above

Cc1ccc(C(=O)c2ccccc2)cc1
inactive: all assays above
